Measurements from PMC7862700, “An all-to-all approach to the identification of sequence-specific readers for epigenetic DNA modifications on cytosine”.

Columns and labels:
Experiment in all cases: DAPPL (digital affinity profiling via proximity ligation, sequencing); 10 mM Tris-HCl pH 7.5, 50 mM NaCl, 1 mM DTT, 4% glycerol, room temperature, 30 min; GST-TFs on glutathione beads, 16-mer random dsDNA library, 0.1% formaldehyde crosslink after washing; high values mean tight binding
[1] = target: T1, FEV (Homo sapiens, UniProt Q99581 1-238); conditions: protein: recombinant; tags: N-terminal GST; dsDNA, one strand shown
T1 sequence: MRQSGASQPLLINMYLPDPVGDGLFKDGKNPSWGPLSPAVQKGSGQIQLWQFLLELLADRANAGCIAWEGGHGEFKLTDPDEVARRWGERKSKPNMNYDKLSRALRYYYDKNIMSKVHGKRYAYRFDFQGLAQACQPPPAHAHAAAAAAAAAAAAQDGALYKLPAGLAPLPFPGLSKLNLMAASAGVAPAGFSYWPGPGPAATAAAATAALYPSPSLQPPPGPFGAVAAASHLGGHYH
Method in brief: (§1)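 Binding signal is given per hexamer as its read frequency for a factor divided by its frequency in the tag-only sample. GST-fused human transcription factors were expressed in yeast, captured on glutathione beads, barcoded with DNA and pooled with that sample, then incubated with 200 nmole of a 16-mer random double-stranded DNA library in Tris/NaCl/DTT/glycerol buffer for 30 min at room temperature. The pools were then washed, crosslinked, proximity-ligated, amplified by PCR and sequenced on an Illumina NextSeq500.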

[2] = target: ETV5 (Homo sapiens, UniProt P41161 1-510); conditions: protein: recombinant; tags: N-terminal GST; dsDNA, one strand shown
Sequence of ETV5 (P41161 whole entry): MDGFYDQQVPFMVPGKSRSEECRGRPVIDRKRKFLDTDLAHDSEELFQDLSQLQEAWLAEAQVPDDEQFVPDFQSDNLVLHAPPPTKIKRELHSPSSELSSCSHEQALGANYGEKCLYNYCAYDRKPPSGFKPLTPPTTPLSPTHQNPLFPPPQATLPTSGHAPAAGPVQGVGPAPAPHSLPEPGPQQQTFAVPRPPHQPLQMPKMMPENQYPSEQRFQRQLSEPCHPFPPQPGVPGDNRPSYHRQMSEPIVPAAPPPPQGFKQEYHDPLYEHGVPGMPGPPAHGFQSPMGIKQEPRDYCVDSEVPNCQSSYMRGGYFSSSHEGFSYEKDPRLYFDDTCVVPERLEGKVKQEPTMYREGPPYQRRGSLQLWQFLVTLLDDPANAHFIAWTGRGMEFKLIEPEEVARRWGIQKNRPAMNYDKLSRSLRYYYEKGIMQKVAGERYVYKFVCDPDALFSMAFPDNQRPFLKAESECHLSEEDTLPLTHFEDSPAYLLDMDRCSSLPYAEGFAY
Method in brief: as §1

[3] = target: HSF1 (Homo sapiens, UniProt Q00613 1-529); conditions: protein: recombinant; tags: N-terminal GST; chain copies: 3; dsDNA, one strand shown
Sequence of HSF1 (Q00613 whole entry): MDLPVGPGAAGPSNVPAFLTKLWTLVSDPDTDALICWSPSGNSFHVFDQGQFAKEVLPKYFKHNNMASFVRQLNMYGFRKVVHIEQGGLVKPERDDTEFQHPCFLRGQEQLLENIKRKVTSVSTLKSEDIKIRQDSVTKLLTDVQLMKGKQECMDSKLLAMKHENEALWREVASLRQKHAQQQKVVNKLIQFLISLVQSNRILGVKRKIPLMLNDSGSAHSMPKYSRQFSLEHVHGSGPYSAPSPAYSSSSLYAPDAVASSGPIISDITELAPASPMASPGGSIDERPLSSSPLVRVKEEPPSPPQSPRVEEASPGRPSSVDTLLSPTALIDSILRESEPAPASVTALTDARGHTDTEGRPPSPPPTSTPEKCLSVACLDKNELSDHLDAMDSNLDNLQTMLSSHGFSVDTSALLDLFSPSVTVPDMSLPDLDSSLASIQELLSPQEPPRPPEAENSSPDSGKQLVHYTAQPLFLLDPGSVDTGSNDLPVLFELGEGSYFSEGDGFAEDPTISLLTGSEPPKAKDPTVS
Method in brief: as §1

[4] = target: T2, SPIC (Homo sapiens, UniProt Q8N5J4 1-248); conditions: protein: recombinant; tags: N-terminal GST; dsDNA, one strand shown
T2 sequence: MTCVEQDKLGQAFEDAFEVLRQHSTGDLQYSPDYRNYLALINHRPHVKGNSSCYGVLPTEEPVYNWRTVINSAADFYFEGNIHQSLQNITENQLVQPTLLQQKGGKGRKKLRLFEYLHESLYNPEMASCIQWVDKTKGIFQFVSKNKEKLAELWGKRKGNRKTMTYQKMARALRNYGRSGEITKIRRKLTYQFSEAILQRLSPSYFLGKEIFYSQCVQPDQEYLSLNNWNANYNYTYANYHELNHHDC
Method in brief: as §1

[5] = target: ELF4 (Homo sapiens, UniProt Q99607 1-663); conditions: protein: recombinant; tags: N-terminal GST; dsDNA, one strand shown
Sequence of ELF4 (Q99607 whole entry): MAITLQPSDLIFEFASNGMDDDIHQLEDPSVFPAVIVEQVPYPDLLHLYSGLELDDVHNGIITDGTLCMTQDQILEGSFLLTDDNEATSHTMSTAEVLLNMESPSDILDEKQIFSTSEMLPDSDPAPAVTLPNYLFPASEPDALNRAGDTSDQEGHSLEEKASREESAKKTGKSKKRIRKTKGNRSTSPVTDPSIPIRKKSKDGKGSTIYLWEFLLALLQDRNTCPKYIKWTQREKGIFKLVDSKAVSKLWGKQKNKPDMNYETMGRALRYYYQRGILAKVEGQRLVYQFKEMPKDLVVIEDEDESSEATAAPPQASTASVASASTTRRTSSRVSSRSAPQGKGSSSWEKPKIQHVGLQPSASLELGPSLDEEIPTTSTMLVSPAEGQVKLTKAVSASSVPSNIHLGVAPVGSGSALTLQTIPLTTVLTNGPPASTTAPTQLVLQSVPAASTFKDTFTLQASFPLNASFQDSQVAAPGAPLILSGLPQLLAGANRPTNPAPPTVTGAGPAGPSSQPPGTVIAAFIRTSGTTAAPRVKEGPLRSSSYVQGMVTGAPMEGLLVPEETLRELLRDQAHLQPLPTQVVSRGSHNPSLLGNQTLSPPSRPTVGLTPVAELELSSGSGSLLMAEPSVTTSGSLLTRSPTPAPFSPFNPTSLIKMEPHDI
Method in brief: as §1

[6] = target: T3, ELK4 (Homo sapiens, UniProt P28324-2 1-405); conditions: protein: recombinant; tags: N-terminal GST; dsDNA, one strand shown
T3 sequence: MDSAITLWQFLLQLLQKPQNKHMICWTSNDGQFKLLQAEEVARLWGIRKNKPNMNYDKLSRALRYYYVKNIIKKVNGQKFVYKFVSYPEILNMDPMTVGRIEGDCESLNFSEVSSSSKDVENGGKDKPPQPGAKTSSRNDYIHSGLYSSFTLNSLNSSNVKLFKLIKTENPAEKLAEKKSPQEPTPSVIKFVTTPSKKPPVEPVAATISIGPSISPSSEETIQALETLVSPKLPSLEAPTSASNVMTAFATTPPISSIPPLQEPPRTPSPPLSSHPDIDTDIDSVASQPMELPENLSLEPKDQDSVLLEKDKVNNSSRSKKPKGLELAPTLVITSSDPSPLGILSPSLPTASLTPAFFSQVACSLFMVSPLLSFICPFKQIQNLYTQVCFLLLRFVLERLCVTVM
Method in brief: as §1

[7] = target: T4, ETV2 (Homo sapiens, UniProt O00321 1-342); conditions: protein: recombinant; tags: N-terminal GST; dsDNA, one strand shown
T4 sequence: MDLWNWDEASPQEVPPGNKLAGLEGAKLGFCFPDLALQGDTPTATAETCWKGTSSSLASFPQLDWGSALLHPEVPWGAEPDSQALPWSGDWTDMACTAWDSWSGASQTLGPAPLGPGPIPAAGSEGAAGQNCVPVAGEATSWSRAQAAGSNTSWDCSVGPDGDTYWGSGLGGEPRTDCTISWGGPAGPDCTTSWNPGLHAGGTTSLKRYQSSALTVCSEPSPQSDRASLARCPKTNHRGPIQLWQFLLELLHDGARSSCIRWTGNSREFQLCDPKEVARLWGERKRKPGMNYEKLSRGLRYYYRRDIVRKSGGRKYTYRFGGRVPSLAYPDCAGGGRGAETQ
Method in brief: as §1

[8] = target: T5, ELF3 (Homo sapiens, UniProt P78545 1-371); conditions: protein: recombinant; tags: N-terminal GST; dsDNA, one strand shown
T5 sequence: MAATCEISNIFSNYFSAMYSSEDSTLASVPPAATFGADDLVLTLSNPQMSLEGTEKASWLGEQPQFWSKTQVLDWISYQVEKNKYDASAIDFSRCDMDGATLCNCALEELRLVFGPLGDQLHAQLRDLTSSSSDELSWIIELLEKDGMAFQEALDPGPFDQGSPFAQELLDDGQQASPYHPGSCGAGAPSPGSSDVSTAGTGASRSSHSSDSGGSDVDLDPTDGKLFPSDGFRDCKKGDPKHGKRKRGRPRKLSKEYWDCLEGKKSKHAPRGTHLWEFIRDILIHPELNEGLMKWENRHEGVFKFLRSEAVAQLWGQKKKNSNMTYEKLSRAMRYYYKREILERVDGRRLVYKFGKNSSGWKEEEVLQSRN
Method in brief: as §1

[9] = target: CRX (Homo sapiens, UniProt O43186 1-299); conditions: protein: recombinant; tags: N-terminal GST; dsDNA, one strand shown
Sequence of CRX (O43186 whole entry): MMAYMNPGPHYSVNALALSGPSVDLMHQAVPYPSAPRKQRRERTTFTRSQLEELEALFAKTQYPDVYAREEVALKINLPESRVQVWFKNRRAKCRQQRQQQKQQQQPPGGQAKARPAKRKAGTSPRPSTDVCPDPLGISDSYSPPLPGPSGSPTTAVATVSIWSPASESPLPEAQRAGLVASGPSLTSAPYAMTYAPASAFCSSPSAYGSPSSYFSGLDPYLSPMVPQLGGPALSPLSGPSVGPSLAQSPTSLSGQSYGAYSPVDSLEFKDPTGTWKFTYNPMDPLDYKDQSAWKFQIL
Method in brief: as §1

[10] = target: ETV1 (Homo sapiens, UniProt P50549 1-477); conditions: protein: recombinant; tags: N-terminal GST; dsDNA, one strand shown
Sequence of ETV1 (P50549 whole entry): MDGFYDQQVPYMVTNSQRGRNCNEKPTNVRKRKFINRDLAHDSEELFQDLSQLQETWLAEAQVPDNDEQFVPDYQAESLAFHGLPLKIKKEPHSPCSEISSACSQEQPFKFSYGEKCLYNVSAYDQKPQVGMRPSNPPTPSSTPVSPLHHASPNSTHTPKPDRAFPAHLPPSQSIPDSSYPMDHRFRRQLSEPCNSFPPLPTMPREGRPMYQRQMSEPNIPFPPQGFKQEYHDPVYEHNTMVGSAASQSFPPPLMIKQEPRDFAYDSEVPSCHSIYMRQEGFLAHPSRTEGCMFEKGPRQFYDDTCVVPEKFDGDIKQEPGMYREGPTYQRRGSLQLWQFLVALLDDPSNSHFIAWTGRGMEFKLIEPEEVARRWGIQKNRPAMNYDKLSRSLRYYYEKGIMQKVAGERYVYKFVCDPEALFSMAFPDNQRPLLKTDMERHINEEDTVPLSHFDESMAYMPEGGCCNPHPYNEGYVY
Method in brief: as §1

CTATGC
binding signal [1]: 1.36 fold enrichment (6-mer frequency, TF over GST control) | binding signal [2]: 1.38 fold enrichment (6-mer frequency, TF over GST control) | binding signal [3]: 1.28 fold enrichment (6-mer frequency, TF over GST control) | binding signal [4]: 1.54 fold enrichment (6-mer frequency, TF over GST control) | binding signal [5]: 1.48 fold enrichment (6-mer frequency, TF over GST control) | binding signal [6]: 1.38 fold enrichment (6-mer frequency, TF over GST control) | binding signal [7]: 1.55 fold enrichment (6-mer frequency, TF over GST control) | binding signal [8]: 1.2 fold enrichment (6-mer frequency, TF over GST control) | binding signal [9]: 1.15 fold enrichment (6-mer frequency, TF over GST control) | binding signal [10]: 1.55 fold enrichment (6-mer frequency, TF over GST control)
